The text below walks through data of the OligoGym collection.
Note: reference of the scale not given here.

For one assay, the target named is ANKRD53. Description: pooled miR-30 sensor sort-seq; sequence = guide strand. Particulars: shRNA.
For the sequence TTCATCGAATGTGTCACGCAGG, the sensor-assay potency score (higher = more potent) is -0.608.

Consider TTGCTAACATTCCACATTGTGG, for which the sensor-assay potency score (higher = more potent) was -1.32.

With TCTGATAGCAGCTTCTCTGAGA, the sensor-assay potency score (higher = more potent) was -0.337.

For the sequence TTGCTTGGTATTGGAGACCAGA, the sensor-assay potency score (higher = more potent) was -0.812.

In another assay the target is ANTXR1. The description is as above. Particulars: shRNA.
Regarding TTGATAATCACAGTGCAGCAGA, the sensor-assay potency score (higher = more potent) was -0.3.

On to TTGTATACACACACATGCCTTA, for which the sensor-assay potency score (higher = more potent) was -0.352.

As for TCATTGATCTTGAAGCTGCAGA, the sensor-assay potency score (higher = more potent) is -0.552.

Take TTATATTCTGCCTTGTTCCAGA: the sensor-assay potency score (higher = more potent) was -0.0343.

For TGTCTCTACACTGTGAGCCTGG, the sensor-assay potency score (higher = more potent) was -0.327.

Take TAAAGTGAGTGAATGAAGCTGG: the sensor-assay potency score (higher = more potent) turned out to be 0.662.

Consider TTTTCCATCAGTAAACACCTGC, for which the sensor-assay potency score (higher = more potent) was 0.177.

As to TTCTCATTGAGTGTGACCGAGT, the sensor-assay potency score (higher = more potent) is -0.633.

TTGGAGAGTACCACTTCCGGGG: the sensor-assay potency score (higher = more potent) is -0.563.

Take TTATTGATTAAACAGATCCAGA: the sensor-assay potency score (higher = more potent) is -1.04.

As to TTGAGTTTCTTACCACACCAGG, the sensor-assay potency score (higher = more potent) was -1.02.
